Molecules are shown by their SMILES. This is part of a sample that, as a whole, favours compounds with a hit. Of some 83,000 tested, about 20% had one in any assay.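 Interpretation: 100, growth as untreated; towards 0, rising growth inhibition; 0, no net growth; 0 to -100, cell death. Compounds scoring below 10 were considered active.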 Active and inactive are the calls of the source.

Results on 39 molecules are retold here after PubChem BioAssay (NCI).

For this experiment, the system named is HL-60(TB) leukemia. Description: NCI-60 one-dose screen, 48 h (100 = growth as untreated, 0 = no growth, -100 = all killed). As to conditions: 10 µM unless noted.
For the molecule `CCN1CC(CCN2CCOCC2)C(C(c2ccccc2)c2ccccc2)C1=O` (centres undefined), the growth is 113% (inactive).
The value for `CCCn1c(=O)[nH]c(N)c([C@H]2c3ccccc3Oc3[nH]c(=O)n(CCC)c(=O)c32)c1=O` was 32.9% (inactive); that for `Cc1ccc2c(c1)=C/C(=C\c1cc(-c3ccccc3)[nH]c1O)C(=O)N=2` was -4.3% (active).
In the case of `CN1CCN(Cc2ccc(NC(=O)c3cncc(C#Cc4cnc5ccc(Cl)nn45)c3)cc2C(F)(F)F)CC1`, the growth is -17.6% (active).
In the case of `Cc1nc(Nc2cccnc2)sc1C(=O)/C=C/c1ccc(F)cc1` it was 12.6% (inactive).
The value for `FC1(F)CCN(Cc2c[nH]c3cc(Cl)ccc23)C[C@H]1CCc1ccccc1` was 62.1% (inactive); that for `NC(=O)c1cc(I)ccc1NC(=O)/C=C/c1ccccc1` was 0.952% (active).
The value for `CCOC(=O)CCCC(=O)OCC` was 102% (inactive); that for `Brc1ccsc1Br` was 102% (inactive); that for `CC(Cl)(CCl)CS(=O)(=O)c1ccc(Cl)cc1` (centres undefined) was 87.2% (inactive).
As to `O=C(/C=C(/C=C/c1csc2ccccc12)OB(F)F)/C=C/c1csc2ccccc12`, the growth is 2.68% (active).
For `O=C1c2ccccc2-c2c1c1cccnc1c(=O)n2C[C@H](O)CO`, the growth was 48.8% (inactive).
Take `Cc1nccc2c3ccc(OCc4cn(-c5ccc(Br)cc5)nn4)cc3n(CC(C)C)c12`: the growth was -48.1% (active).
The value for `CCOC(=O)c1ccc2c(c1)c1c(C)c3cccnc3c(C)c1n2C` was 77.4% (inactive).
The value for `COc1ccc(C/C(C)=C(\c2ccc(Cl)cc2)c2ccc(OCCN3CCCC3)cc2)cc1` was 76.9% (inactive); that for `N#Cc1ccc2nc[nH]c2c1` was 101% (inactive).
The value for `CCN(CC)CCCN1C(=O)c2c(c(C)c3c(oc4cc(OC)ccc43)c2C)C1=O` was 95% (inactive); that for `COC(=O)c1c2c(c(C)[n+]([O-])c1C)C(=O)C(NCc1cccc(Cl)c1)=CC2=O` was -56.1% (active); that for `N#Cc1c(-c2ccccc2)c(C#N)c2c(C#N)c(N)nn2c1N` was -17.2% (active).
For `CO[C@H](C(=O)[C@@H](O)[C@@H](C)O)[C@@H]1Cc2cc3cc(O[C@H]4C[C@@H](O[C@H]5C[C@@H](O)[C@H](O)C(C)O5)[C@H](O)C(C)O4)c(C)c(O)c3c(O)c2C(=O)[C@H]1O[C@H]1C[C@@H](O[C@H]2C[C@@H](O[C@H]3C[C@](C)(O)C(=O)C(C)O3)[C@@H](O)C(C)O2)[C@H](O)C(C)O1` (some centres undefined), the growth was 2.34% (active).
Turning to `CC(=O)CS(C)(=O)=O`, the growth was 100% (inactive).
In the case of `CCSC(SCC)c1ccc(Cl)cc1` it was 116% (inactive); in that of `Fc1ccc(CNCCNc2ncnc3c2cnn3-c2ccccc2)cc1`, 83.1% (inactive).
In the case of `CC1(C)CC[C@]2(C(=O)Nc3ccccn3)CC[C@]3(C)C(=CC[C@@H]4[C@@]5(C)C/C(=C/c6ccncc6)C(=O)C(C)(C)[C@@H]5CC[C@]43C)[C@@H]2C1` it was -0.971% (active); in that of `C[C@]12CC[C@H]3[C@@H](CC[C@H]4C[C@@H](O)CC[C@@]43C)[C@@H]1CC(=O)C2`, 83% (inactive); in that of `COC1=CC(c2ccc[nH]2)=N/C1=C\c1[nH]c(C)c(CC(=O)OCc2ccccc2)c1CCC(=O)OCc1ccccc1`, -31.1% (active).
In the case of `COc1ccc2c(c1)nc(NNC(=O)c1cnccn1)c1cccn12` it was -6.85% (active); in that of `CC(=O)O[C@H]1C[C@@]2(C)[C@@H](C[C@@H](O)[C@H]3[C@@]4(C)CC[C@H](N5CCCC5)[C@@H](C)[C@@H]4CC[C@@]32C)/C1=C(\CCC=C(C)C)C(=O)O`, -74.3% (active); in that of `CCCCCN1C=C/C(=C\C(=O)N(C)c2ccccc2Br)c2ccccc21`, 76.9% (inactive).
`O=C(CCN1C(=O)c2ccccc2C1=O)Nc1ccc(Cl)cc1`: the growth was 105% (inactive).
The value for `CCC(c1ccc(OC)cc1)C(CC)c1ccc(OCC[N+](C)(C)C)cc1` (centres undefined) was -17.4% (active).
The value for `CC1=NN(c2ccc(S(=O)(=O)O)cc2Cl)C(=O)C1` was 143% (inactive); that for `COc1ccc(-c2cc(-c3cc(OC)c(OC)c(OC)c3)nc(N3CCOCC3)c2C#N)cc1` was 51.4% (inactive).
The value for `O=C1c2ccccc2OC=C(c2ccccc2)N1CCCCN1CCCCC1` was 58.1% (inactive); that for `COc1cccc2ccc(CC(O)(c3ccccc3)c3ccccc3)nc12` was 95.8% (inactive).
In the case of `C=CCOC(=O)C(=O)OCC=C`, the growth was 68.7% (inactive).
The value for `C=C[C@@H]1C[C@H](O)Cc2cc(F)ccc2N1` was -2.59% (active); that for `Nc1nc(N)c2c(ccc3c2ccn3Cc2cccc([N+](=O)[O-])c2)n1` was 8.38% (active).
`Cc1cc(O)cc(-c2c(-c3ccnc(-c4cccnc4)c3)cnn2C)c1`: the growth was 46% (inactive).
